High-throughput results: PubChem BioAssay, SRMLSC
The list is not random: actives were taken first. Their share in the collection is about 6.3%.
Spn MK inh – S. pneumoniae MK inhibitors, primary screen, biochemical, PK/LDH-coupled NADH absorbance; inhibition, % at 10 µM; 65,000 compounds, 0.48% hits; purified MK, PK/LDH-coupled NADH absorbance 340 nm;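 active = ranked among the strongest by inhibition in the single 10 µM screen, a fixed top-ranked set picked for dose follow-up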
Abs 340nm – compound light absorbance at 340 nm, profiling panel, artefact control, biochemical, MLSMR library, data from PS, PMK, MK assays; AID 708, 2007; 65,000 tested, under 10 active; fold change at 10 µM; compound absorbance at 340 nm, fold over control;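 active = at 10 µM dose, initial 340 nm absorbance at least 2 fold that of control wells; inactive = change under 2 fold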;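 also: initial absorbance extrapolated from kinetic A340 decline of NADH oxidation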
NADH coupling – inhibitors of PK/LDH coupling enzymes, profiling panel, artefact control, biochemical, MLSMR library; coupled PK/LDH NADH assays, four targets; 65,000 compounds, 0.02% hits; AID 774, 2007; IC50, µM (series often up to 10 µM), without a hit: at the top dose inhibition;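 active = single-dose screening hits from any of four coupled enzyme assays that gave an IC50 when retested across doses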;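 also: the DPM-DC format reads NADH fluorescence rather than 340 nm absorbance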
Autofluor 339 – intrinsic fluorescence of library compounds, ex339/em460 – biochemical, MLSMR library, data from DPM-DC assay, artefact control, profiling panel | fluorescence fold increase at 10 µM | compound autofluorescence, ex339/em460 nm, NADH buffer; stronger effect = higher value; 1 = no-compound wells, NADH background | 65,000 compounds, 5.5% hits | AID 709, 2007;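 active = at 10 µM, mean starting fluorescence two-fold or more over control wells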;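 also: signal is the first read of a kinetic run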
Spn PMK inh – S. pneumoniae PMK inhibitors, primary screen, biochemical, mevalonate pathway, pilot trial included. AID 539, 2006. inhibition, % at 10 µM. phosphomevalonate kinase (Streptococcus pneumoniae D39). 65,000 compounds, 0.49% hits. purified PMK, PK/LDH-coupled NADH absorbance 340 nm;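 active = top-ranked compounds by inhibition in the single 10 µM screen, taking a fixed number of the strongest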;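 also: 0% = full reaction with DMSO carrier and 100% = background rate without enzyme reaction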
DPM-DC inhibit – S. pneumoniae DPM-DC inhibitors, primary screen, biochemical, PK/LDH-coupled NADH fluorescence; diphosphomevalonate decarboxylase (Streptococcus pneumoniae D39); calls only at 10 µM; purified DPM-DC; AID 556, 2006; 65,000 compounds, 0.49% hits;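 active = the 320 compounds with the highest percent inhibition in the single-dose primary screen, excluding strongly autofluorescent ones, cut at about 32% in these data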;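 also: kinetic rate of NADH fluorescence loss reporting ADP formed by the decarboxylase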
Starred values were filed as active, the others as inactive.

What do the screens show for `COc1ccc2c(C(F)(F)F)cc(=O)oc2c1C`?
Spn MK inh: 11; Abs 340nm: 1; NADH coupling: 2%; Autofluor 339: 2.9*; Spn PMK inh: 3

How did Cc1oc2cc3c(C(=O)N4CCN(C)CC4)c(C)oc3cc2c1C(=O)N1CCN(C)CC1 do in these assays?
Spn MK inh: 9; Abs 340nm: 1; NADH coupling: 12%; Autofluor 339: 1; Spn PMK inh: 22; DPM-DC inhibit: inactive

What do the screens show for `c1ccc2c3c(cc(N4CCOCC4)c2c1)OC1(N2CCOCC2)CCCCC1O3` (stereo not given)?
Spn MK inh: 12; Abs 340nm: 1; NADH coupling: 10%; Autofluor 339: 3.9*; Spn PMK inh: 7

What do the screens show for `CCOc1ccc(OCC)c(NC(=O)CN2CCN(C(=O)c3ccco3)CC2)c1`?
Spn MK inh: 20; Abs 340nm: 0.99; NADH coupling: 2%; Autofluor 339: 1.1; Spn PMK inh: 0; DPM-DC inhibit: inactive

How did c1ccc(Oc2ccc(-n3cnnn3)cc2)cc1 do in these assays?
Spn MK inh: 0; Abs 340nm: 1; NADH coupling: 1%; Autofluor 339: 1.1; Spn PMK inh: 0; DPM-DC inhibit: inactive

Results for COCCn1cc(C(=O)NCCCN2CCC(C)CC2)c2c3ccccc3n(C)c2c1=O ?
Spn MK inh: 0; Abs 340nm: 1; NADH coupling: 8%; Autofluor 339: 2.5*; Spn PMK inh: 15; DPM-DC inhibit: active

Results for CCc1nnc(NC(=O)CSc2nnc(COc3ccccc3)n2Cc2ccccc2)s1 ?
Spn MK inh: 10; Abs 340nm: 1; NADH coupling: 20%; Autofluor 339: 1.8; Spn PMK inh: 12; DPM-DC inhibit: active

What do the screens show for `COc1cccc(-c2nc(NCC3CCCO3)c3ccccc3n2)c1O` (stereo not given)?
Spn MK inh: 0; Abs 340nm: 1.1; NADH coupling: 7%; Autofluor 339: 1.1; Spn PMK inh: 21; DPM-DC inhibit: inactive

How did COc1ccc(N(C(=O)c2ccc(Br)o2)C2C=CS(=O)(=O)C2)cc1 (stereo not given) do in these assays?
Spn MK inh: 3; Abs 340nm: 1; NADH coupling: 7%; Autofluor 339: 1.1; Spn PMK inh: 19; DPM-DC inhibit: inactive

How did Cc1ccc(N=c2oc3cc(O)ccc3cc2C(N)=O)cc1 do in these assays?
Spn MK inh: 6; Abs 340nm: 1.1; NADH coupling: 2%; Autofluor 339: 2.2*; Spn PMK inh: 1; DPM-DC inhibit: inactive

How did O=C(c1coc(=O)c(Br)c1)N1CCCc2ccccc21 do in these assays?
Spn MK inh: 11; Abs 340nm: 1.1; NADH coupling: 6%; Autofluor 339: 2.4*; Spn PMK inh: 0

What do the screens show for `CCOC(=O)c1c(NC(=O)c2ccoc2C)sc2c1CCC2`?
Spn MK inh: 13; Abs 340nm: 1; NADH coupling: 6%; Autofluor 339: 2.2*; Spn PMK inh: 0

Results for Cc1ccc(N(C(=O)C2CCCC2)C2C=CS(=O)(=O)C2)cc1C (stereo not given) ?
Spn MK inh: 4; Abs 340nm: 1; NADH coupling: 7%; Autofluor 339: 1.1; Spn PMK inh: 17; DPM-DC inhibit: inactive

What do the screens show for `c1ccc(-n2nc3c(ccc4cnnc43)[nH]2)cc1`?
Spn MK inh: 13; Abs 340nm: 1; NADH coupling: 9%; Autofluor 339: 4*; Spn PMK inh: 5

What do the screens show for `Cc1ccc(S(=O)(=O)N2CCSC2c2ccco2)cc1` (stereo not given)?
Spn MK inh: 2; Abs 340nm: 1; NADH coupling: 8%; Autofluor 339: 1.1; Spn PMK inh: 21; DPM-DC inhibit: inactive

How did COCC(=O)Nc1c(C(=O)Nc2cccc(OC)c2)oc2ccccc12 do in these assays?
Spn MK inh: 7; Abs 340nm: 1.1; NADH coupling: 5%; Autofluor 339: 1.3; Spn PMK inh: 8; DPM-DC inhibit: inactive
